Data as given in PubChem BioAssay.
Calls of active or inactive are those of the source. Unless noted, the rule behind the calls is not given here.

Legend:
[1] = system: Wnt5a (protein binding on small-molecule microarray); test: Wnt5a binders on small-molecule microarray, primary screen, biophysical, 635/667 nm fluorescence (AID 1142); settings: 635 nm fluorescence, higher = more signal;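 note: fluorescence read at 667 nm with signal to noise per printed feature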
[2] = cell viability in Huh7 cells, primary screen, cytotoxicity control for HCV replication inhibitor project, CellTiter-Glo luminescence, basal, 48 h (AID 1143); settings: Huh7 HCV replicon, higher = more signal, called active from +8 up or from −8 down;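 note: Huh7 hepatoma cells carrying a hepatitis C replication reporter with no stimulus; test concentration not given here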
[3] = P. aeruginosa biofilm formation inhibitors, primary screen, PAO1 strain, BacTiter-Glo luminescence, LB-PBS (AID 1144); settings: 12 h, higher = more signal
[4] = CREB reporter modulators without forskolin, primary screen, cell-based, PC12, CRE-LacZ reporter, unstimulated (AID 1145); settings: no forskolin, luminescence, 4.5 h, higher = more signal, called active from +8 up or from −8 down
[5] = CREB reporter modulators under forskolin, primary screen, cell-based, PC12, CRE-LacZ reporter, forskolin-stimulated (AID 1146); settings: luminescence, 4.5 h, higher = more signal, called active from +8 up or from −8 down;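 note: PC12 cells with 6xCRE LacZ reporter stimulated by forskolin 10 µM; beta-galactosidase reporter signal reflecting CREB driven transcription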
[6] = target: Streptavidin (Streptomyces avidinii) (UniProt P22629); test: streptavidin binders on small-molecule microarray, primary screen, artefact control for SMM compound annotation, biophysical, 635/667 nm fluorescence (AID 1147); settings: streptavidin binding, higher = more signal;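 note: signal reflects streptavidin binding to arrayed compounds as a control protein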
Chain of Streptavidin (Streptomyces avidinii) (P22629 whole entry, looked up): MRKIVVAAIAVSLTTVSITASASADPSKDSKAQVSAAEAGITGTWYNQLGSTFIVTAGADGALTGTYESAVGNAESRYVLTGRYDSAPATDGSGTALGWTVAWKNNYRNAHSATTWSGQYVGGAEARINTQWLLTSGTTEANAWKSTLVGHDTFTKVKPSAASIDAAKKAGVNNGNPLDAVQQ

[7] = small-molecule binders of probe aInhba, primary screen, biochemical, small-molecule microarray, 635/667 nm fluorescence (AID 1148); settings: higher = more signal;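 note: score merges 667nm spot fluorescence with signal-to-noise for antibody binding to printed compounds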
Torsin-1A (Homo sapiens) [8] = target: Torsin-1A (Homo sapiens) (UniProt O14656); test: torsin A binders from cell lysate, primary screen, small-molecule microarray, wild-type, 635/667 nm (AID 1149); settings: COS7 hTOR1A-WT lysate, 635 nm fluorescence, higher = more signal
Chain of Torsin-1A (Homo sapiens) (O14656 whole entry, looked up): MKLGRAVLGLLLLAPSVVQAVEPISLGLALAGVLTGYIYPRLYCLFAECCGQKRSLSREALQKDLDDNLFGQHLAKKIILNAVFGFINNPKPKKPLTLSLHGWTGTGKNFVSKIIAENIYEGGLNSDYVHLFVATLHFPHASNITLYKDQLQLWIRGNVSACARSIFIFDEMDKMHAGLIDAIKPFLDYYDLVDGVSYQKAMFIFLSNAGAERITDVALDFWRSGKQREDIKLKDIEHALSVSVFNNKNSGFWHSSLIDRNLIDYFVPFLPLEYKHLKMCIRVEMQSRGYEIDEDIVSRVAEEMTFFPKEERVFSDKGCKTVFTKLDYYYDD

Torsin-1A (Homo sapiens) [9] = target: Torsin-1A (Homo sapiens) (UniProt O14656); test: small-molecule binders of mutant TOR1A in lysate, primary screen, cell lysate, small-molecule microarray, COS7 lysate, 635/667 nm fluorescence (AID 1150); settings: COS7 hTOR1A mutant lysate, 635 nm fluorescence, higher = more signal;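 note: score pools 667 nm emission and signal to noise measuring lysate protein binding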
[10] = system: Sonic hedgehog protein (Shh); test: small-molecule binders of Shh protein, primary screen, biochemical, small-molecule microarray, 635/667 nm fluorescence (AID 1151); settings: small-molecule microarray binding, 635 nm fluorescence; higher = more signal;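 note: Shh protein binding to compounds spotted on small-molecule microarray slides; score combines spot fluorescence intensity with signal-to-noise across triplicate slides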
[11] = E. coli DRC41 culture turbidity changes, primary screen, E. coli filamentation inducer project, strain DRC41, OD650, 48 h (AID 1152);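 note: E. coli MC1000 strain DRC41 lacking acrAB efflux pump and sulA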; settings: E. coli DRC41 (acrAB sulA), higher = more signal, called active from +8 up or from −8 down
[12] = small-molecule binders of probe aLefty1, primary screen, biochemical, small-molecule microarray, 635/667 nm fluorescence (AID 1153); settings: higher = more signal;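 note: score merges spot fluorescence with signal-to-noise ratio from the scanned slide images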
[13] = PSAC antagonists in infected red cells, primary screen, cell-based, P. falciparum Indochina, OD700, 1 h (AID 1154); settings: P. falciparum Indochina infected RBC osmotic lysis, higher = more signal, called active from +8 up or from −8 down
[14] = PSAC antagonists in infected red cells, primary screen, cell-based, P. falciparum Indochina, OD700, 2 h (AID 1155);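 note: lysis reports solute entry through the parasite surface anion channel PSAC; channel blockers reduce lysis of infected cells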; settings: P. falciparum Indochina infected erythrocytes, osmotic lysis OD700; higher = more signal, called active from +8 up or from −8 down
[15] = osmotic lysis modulators in infected erythrocytes, primary screen, PSAC antagonist project, cell-based, P. falciparum Indochina, OD700, 3 h (AID 1156); settings: higher = more signal, called active from +8 up or from −8 down
[16] = PSAC antagonists in infected red cells, primary screen, cell-based, P. falciparum Indochina, OD700, 18 h (AID 1157); settings: P. falciparum Indochina infected erythrocytes, osmotic lysis OD700, 18 h; higher = more signal, called active from +8 up or from −8 down
[17] = modulators of S6 phosphorylation in cells, primary screen, cell-based, A549, cytoblot, luminescence, serum-stimulated (AID 1158); settings: A549 phospho-S6 cytoblot, 5 h, higher = more signal;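 note: serum-stimulated A549 lung adenocarcinoma cells; signal is phosphorylated S6 detected by cytoblot immunostaining with HRP secondary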
[18] = target: NADPH oxidase 2 (Homo sapiens) (UniProt P04839); test: NOX2-dependent H2O2 signal modulators, primary screen, NOX inhibitor project, cell-based, HEK293-NOX2, PMA-stimulated, Amplex Red fluorescence (AID 1159); settings: 45 min, higher = more signal, called active from +8 up or from −8 down; note: test concentration not given here
Chain of NADPH oxidase 2 (Homo sapiens) (P04839 whole entry, looked up): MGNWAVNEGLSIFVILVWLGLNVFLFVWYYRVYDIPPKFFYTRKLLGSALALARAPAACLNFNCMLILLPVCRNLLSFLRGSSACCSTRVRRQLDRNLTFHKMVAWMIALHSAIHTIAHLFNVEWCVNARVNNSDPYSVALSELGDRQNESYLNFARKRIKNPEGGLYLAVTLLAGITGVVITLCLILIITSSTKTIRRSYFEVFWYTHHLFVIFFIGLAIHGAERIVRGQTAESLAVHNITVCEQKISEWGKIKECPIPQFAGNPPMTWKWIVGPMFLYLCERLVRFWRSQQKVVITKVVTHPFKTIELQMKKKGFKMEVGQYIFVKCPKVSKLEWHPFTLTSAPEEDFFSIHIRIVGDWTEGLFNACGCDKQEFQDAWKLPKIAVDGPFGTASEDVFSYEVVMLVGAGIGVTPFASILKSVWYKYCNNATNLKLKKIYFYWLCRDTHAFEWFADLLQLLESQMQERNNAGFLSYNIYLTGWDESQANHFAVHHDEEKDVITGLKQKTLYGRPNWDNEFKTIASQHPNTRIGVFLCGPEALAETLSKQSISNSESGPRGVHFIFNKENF

[19] = target: NADPH oxidase 4 (Homo sapiens) (UniProt Q9NPH5); test: NOX4-dependent H2O2 signal modulators, primary screen, NOX inhibitor project, cell-based, HEK293-NOX4, tetracycline-induced, Amplex Red fluorescence (AID 1160); settings: 45 min, higher = more signal, called active from +8 up or from −8 down
Chain of NADPH oxidase 4 (Homo sapiens) (Q9NPH5 whole entry, looked up): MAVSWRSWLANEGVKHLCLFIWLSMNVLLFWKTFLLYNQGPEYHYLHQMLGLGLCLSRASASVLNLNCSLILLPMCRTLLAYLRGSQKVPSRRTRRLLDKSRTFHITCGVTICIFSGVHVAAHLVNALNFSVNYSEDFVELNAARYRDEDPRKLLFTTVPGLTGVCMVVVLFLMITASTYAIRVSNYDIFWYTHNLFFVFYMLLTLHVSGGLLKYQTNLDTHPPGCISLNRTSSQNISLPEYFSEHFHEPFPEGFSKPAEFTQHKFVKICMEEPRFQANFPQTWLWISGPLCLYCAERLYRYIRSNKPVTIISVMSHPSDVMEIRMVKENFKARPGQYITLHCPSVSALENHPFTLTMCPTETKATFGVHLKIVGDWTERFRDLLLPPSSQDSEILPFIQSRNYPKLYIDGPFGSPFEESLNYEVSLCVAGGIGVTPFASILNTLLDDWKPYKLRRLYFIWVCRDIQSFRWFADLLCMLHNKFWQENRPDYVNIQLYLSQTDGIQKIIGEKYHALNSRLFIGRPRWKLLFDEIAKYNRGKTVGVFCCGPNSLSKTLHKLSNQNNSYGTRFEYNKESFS

[20] = target: NADPH oxidase 5 (Homo sapiens) (UniProt Q96PH1); test: NOX5-dependent H2O2 signal modulators, primary screen, NOX inhibitor project, cell-based, HEK293-NOX5, Amplex Red fluorescence (AID 1161); settings: HEK293-NOX5, ionomycin, 45 min, higher = more signal
Chain of NADPH oxidase 5 (Homo sapiens) (Q96PH1 whole entry, looked up): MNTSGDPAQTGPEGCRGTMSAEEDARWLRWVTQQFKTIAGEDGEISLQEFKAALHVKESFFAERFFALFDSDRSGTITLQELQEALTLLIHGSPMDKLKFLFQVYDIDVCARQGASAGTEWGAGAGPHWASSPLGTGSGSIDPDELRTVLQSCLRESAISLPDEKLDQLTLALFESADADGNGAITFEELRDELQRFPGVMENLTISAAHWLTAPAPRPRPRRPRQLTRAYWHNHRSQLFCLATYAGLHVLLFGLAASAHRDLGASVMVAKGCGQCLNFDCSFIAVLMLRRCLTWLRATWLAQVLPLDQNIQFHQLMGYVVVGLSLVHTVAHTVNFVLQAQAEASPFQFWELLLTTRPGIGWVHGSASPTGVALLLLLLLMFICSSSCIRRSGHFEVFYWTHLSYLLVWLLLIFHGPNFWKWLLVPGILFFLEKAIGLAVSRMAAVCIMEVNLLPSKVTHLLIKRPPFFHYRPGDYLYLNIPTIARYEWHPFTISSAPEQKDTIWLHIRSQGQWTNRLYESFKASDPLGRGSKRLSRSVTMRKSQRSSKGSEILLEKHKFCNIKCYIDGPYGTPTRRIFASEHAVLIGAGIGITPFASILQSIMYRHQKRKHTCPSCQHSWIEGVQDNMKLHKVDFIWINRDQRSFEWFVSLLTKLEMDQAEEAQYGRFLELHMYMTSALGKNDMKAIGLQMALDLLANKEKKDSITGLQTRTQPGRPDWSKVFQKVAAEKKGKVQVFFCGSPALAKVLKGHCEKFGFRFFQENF

Structure (SMILES)	composite z-score [1]	z-score [2]	z-score [3]	z-score [4]	z-score [5]	composite z-score [6]	composite z-score [7]	composite z-score (Torsin-1A (Homo sapiens) [8])	composite z-score (Torsin-1A (Homo sapiens) [9])	composite z-score [10]	z-score [11]	composite z-score [12]	z-score [13]	z-score [14]	z-score [15]	z-score [16]	z-score [17]	z-score [18]	z-score [19]	z-score [20]
COC(=O)c1nc2oc1CC[C@@H](CO)NC(=O)N(C)Cc1cn(nn1)C[C@H](Cc1ccccc1)NC2=O	-0.0811	-0.0962 (inactive)	0.0307 (inactive)	4.65 (inactive)	0.338 (inactive)	-0.357	-0.016	-0.685	-1.25	0.337	2.75 (inactive)	-0.145	1.53 (inactive)	0.394 (inactive)	0.864 (inactive)	0.0148 (inactive)	0.225	-0.454 (inactive)	0.917 (inactive)	0.398
CC(C)C(O)C1C=CC2C(=O)N(C)C(=O)C2N1N1CCCCC1 (stereo not given)	-0.0226	0.788 (inactive)	-0.775 (inactive)	-0.133 (inactive)	0.0399 (inactive)	0.482	-0.0704	-0.0881	1.29	0.192	-1.77 (inactive)	0.134	0.193 (inactive)	1.22 (inactive)	0.0667 (inactive)	1 (inactive)	-0.87	-0.569 (inactive)	-0.278 (inactive)	-1.52
CCOC(=O)C=Cc1cccc(OC)c1O	-0.811	-4.11 (inactive)	1.91 (inactive)	0.182 (inactive)	-0.791 (inactive)	-0.432	-0.13	-0.146	0.141	-0.8	-0.572 (inactive)	-0.184	21.2 (active)	2.21 (inactive)	0.957 (inactive)	-1.28 (inactive)	1.73	-5.37 (inactive)	-5.92 (inactive)	-6.34
Cc1ccccc1/C=C/C=O	-0.373	-0.042 (inactive)	-0.242 (inactive)	-0.204 (inactive)	0.834 (inactive)	-0.943	-0.137	-1.41	-0.62	-0.0373	0.871 (inactive)	-0.147	0.51 (inactive)	0.146 (inactive)	-0.0758 (inactive)	0.231 (inactive)	-0.265	-0.59 (inactive)	-0.0992 (inactive)	0.45
O=C(N1CCCCC1)[C@]1(CCS(=O)(=O)c2ccccc2)N=C(c2ccc(OCCCO)cc2)O[C@@H]1c1ccccc1	0.497	-5.48 (inactive)	0.13 (inactive)	1.16 (inactive)	-0.526 (inactive)	0.721	0.461	0.608	0.885	0.624	-0.725 (inactive)	1.17	27.2 (active)	19.5 (active)	2.02 (inactive)	-0.192 (inactive)	1.54	-2.96 (inactive)	-1.7 (inactive)	-1.94
CCCC[C@@H]1C[C@H]1[C@@H](NC(=O)c1ccccc1)c1ccc(-c2ccccc2)cc1	-0.0558	-4.35 (inactive)	0.257 (inactive)	0.0075 (inactive)	0.31 (inactive)	0.301	-0.0736	-0.256	-0.0118	-1.11	-1.66 (inactive)	0.212	11.5 (active)	1.95 (inactive)	1.57 (inactive)	1.16 (inactive)	0.319	-1.68 (inactive)	-2.79 (inactive)	0.666
C=CCN1C(=O)[C@]2(Cc3ccccc31)N=C(c1ccc(OCCCO)cc1)O[C@@H]2c1ccccc1	1.2	-3.54 (inactive)	-0.324 (inactive)	-0.146 (inactive)	-0.436 (inactive)	0.586	-0.0645	0.154	0.512	0.308	-3.11 (inactive)	0.165	26 (active)	19.4 (active)	1.09 (inactive)	3.1 (inactive)	0.253	-1.42 (inactive)	0.273 (inactive)	-0.785
C=C(CCCC)C(=O)CC[C@H](OC(C)=O)c1ccc(CO)o1	0.0631	-3.11 (inactive)	-0.312 (inactive)	0.508 (inactive)	-0.79 (inactive)	-0.264	-0.0427	-0.423	0.794	1.99	0.33 (inactive)	0.929	2.26 (inactive)	-0.43 (inactive)	0.25 (inactive)	-1.8 (inactive)	0.612	0.184 (inactive)	0.209 (inactive)	-1.32
O=C1OCCC=C[C@H]2OC34C=CCN(CCN5CCOCC5)C(=O)[C@H]3N(CCO)C(=O)[C@@H]4C12 (stereo not given in full)	-0.141	0.473 (inactive)	0.329 (inactive)	-0.358 (inactive)	-0.0338 (inactive)	-0.983	-0.168	-0.23	0.0141	0.731	-0.392 (inactive)	-0.231	0.329 (inactive)	0.392 (inactive)	0.918 (inactive)	0.551 (inactive)	0.65	0.808 (inactive)	0.49 (inactive)	0.0715
O=C1O[C@H](c2ccccc2)[C@H](c2ccccc2)N2[C@H]1[C@@H](C(=O)NC[C@H](O)c1ccccc1)[C@]1(C(=O)Nc3ccc(C#CC4(O)CCCCCC4)cc31)[C@H]2c1ccccc1OCCO	1.21	-5.52 (inactive)	-0.52 (inactive)	-0.325 (inactive)	-0.349 (inactive)	-0.428	0.214	0.644	1.08	0.877	0.0511 (inactive)	0.701	3.8 (inactive)	2.21 (inactive)	-0.957 (inactive)	2.07 (inactive)	-0.0056	0.65 (inactive)	0.267 (inactive)	1.39
COCCCNC(=O)[C@]1(Cc2ccccc2N=[N+]=[N-])N=C(c2ccc(OCCCO)cc2)O[C@@H]1c1ccccc1CN=[N+]=[N-]	0.823	-5.15 (inactive)	-0.421 (inactive)	0.825 (inactive)	-1.47 (inactive)	1.11	0.442	0.673	0.57	0.26	0.871 (inactive)	0.766	28.1 (active)	21.2 (active)	3.17 (inactive)	2.71 (inactive)	1.97	-0.888 (inactive)	0.4 (inactive)	-0.209
COCCOC(=O)N1C(=O)[C@@]2(c3cc(C#CCC(C(=O)OC)C(=O)OC)ccc31)[C@H](c1ccc(OCCO)cc1)N1[C@H](c3ccccc3)[C@H](c3ccccc3)OC(=O)[C@H]1[C@@H]2C(=O)NC[C@H](O)c1ccccc1	0.354	-1.84 (inactive)	-1.29 (inactive)	-1.56 (inactive)	-0.526 (inactive)	0.521	0.281	1.72	1.18	2.14	0.588 (inactive)	-0.0533	3.79 (inactive)	1.54 (inactive)	1.69 (inactive)	1.17 (inactive)	0.22	1.53 (inactive)	1.26 (inactive)	1.17
COc1ccc(C(=O)Nc2cccc(CN3C(=O)[C@@]4(O[C@@H](CC(=O)N5Cc6ccccc6C[C@H]5CO)[C@H]([Si](C)(C)c5ccc(OC)cc5)[C@H]4C)c4ccccc43)c2)cc1	0.209	-5.04 (inactive)	-0.473 (inactive)	4.45 (inactive)	-0.534 (inactive)	0.395	-0.0095	0.726	0.488	2.06	-0.333 (inactive)	0.139	4.24 (inactive)	1.49 (inactive)	0.712 (inactive)	0.768 (inactive)	1.33	-1.03 (inactive)	0.0938 (inactive)	-0.713
C=CCN1Cc2ccccc2C[C@@]2(COC(c3ccc(OCCCO)cc3)=N2)C1=O	0.253	-2.99 (inactive)	-0.547 (inactive)	3.21 (inactive)	-1.41 (inactive)	0.112	0.185	0.729	0.827	0.521	0.754 (inactive)	0.121	22.7 (active)	5.46 (inactive)	5.11 (inactive)	0.985 (inactive)	-0.14	-5.73 (inactive)	-1.35 (inactive)	-3.28
CC(C)N1C(=O)c2ccccc2[C@](C)(C(=O)NCCCN(C)C)[C@@H]1c1ccc(CO)cc1	-0.265	0.17 (inactive)	0.352 (inactive)	-0.0888 (inactive)	-0.297 (inactive)	0.578	-0.204	3.98	3.56	0.0142	0.0259 (inactive)	0.0201	2.5 (inactive)	0.347 (inactive)	0.766 (inactive)	0.4 (inactive)	0.564	0.288 (inactive)	0.893 (inactive)	1.15
C=CCC(OC(C)=O)[C@@H]1[C@@H](N(Cc2cc3ccccc3o2)C(=O)c2ccc(-c3ccccc3)cc2)c2cc(OCCCO)ccc2N1C(=O)Cc1ccc2ccccc2c1 (stereo not given in full)	-0.172	0.0758 (inactive)	0.19 (inactive)	1.85 (inactive)	0.874 (inactive)	0.0693	0.0963	-0.635	-0.0864	-0.076	-0.0233 (inactive)	-0.0984	0.574 (inactive)	-0.344 (inactive)	-0.145 (inactive)	0.26 (inactive)	0.233	0.972 (inactive)	-0.906 (inactive)	1.53
CN(C)CCCC[C@@H]1NC(=O)[C@H]2C[C@@H](C(=O)NCCCCCNC(=O)CS)[C@@H](c3ccc(O)cc3)N2C1=O	-0.22	-0.0046 (inactive)	-0.315 (inactive)	0.683 (inactive)	-0.0503 (inactive)	-0.175	-0.208	-0.217	0.239	0.0878	0.445 (inactive)	-0.0196	0.93 (inactive)	0.683 (inactive)	-0.988 (inactive)	0.153 (inactive)	-0.0137	0.394 (inactive)	-0.265 (inactive)	0.877
